Screening results deposited in PubChem BioAssay by National Center for Advancing Translational Sciences (NCATS).
Rows were chosen to be rich in hits. Some 8% of all compounds tested hit in one or more screens of this group.
KB-V1 MDR tox = KB-V1 MDR subline cytotoxicity | KB-V1 MDR cells viability, CellTiter-Glo, 72 h | Potency, µM (doses to about 46.1 µM), hits mostly cytotoxic | 400,000 tested, 3.4% active | AID 1347076; also: % is scaled to controls: 0 for no effect and ±100 for the full control effect; nearly all actives have a fitted effect of over 60% in size
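Compound-treated KB-V1 multidrug-resistant cells, 72 h, 37 degrees C; viability by CellTiter-Glo. Fitted qHTS curves give the values.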
HT1080 IDH1KD tx = toxicity to HT-1080 IDH1 knockdown cells (counter line); HT-1080 IDH1 knockdown viability, ATP luminescence, 48 h; Potency, µM (series often up to 46.1 µM), without a hit: at the top dose activity, negative = toxicity, usual class: cytotoxic; 360,000 tested, 2% active;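 also: 0% = DMSO wells and -100% = cell-free medium wells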
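Cytotoxicity counter-line: IDH1KD HT-1080, 48 h, CellTiter-Glo. Curves classed by r2, magnitude and activity.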
HT1080-NT tox = kills 2HG-producing HT-1080-NT fibrosarcoma cells; Potency, µM (titrated, usually from 46.1 µM), for the others: at the highest dose activity, negative = less viability, actives largely listed as cytotoxic; AID 686970; 360,000 tested, 1.6% active; HT-1080-NT fibrosarcoma viability, CellTiter-Glo ATP luminescence, 48 h;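 also: NT is the 2HG producing partner of a matched IDH1 knockdown line; 0% = DMSO-treated cells and -100% = media-only wells without cells; nearly all actives have a fitted effect of over 55% in size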
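Read-out is CellTiter-Glo luminescence after 10 minutes at room temperature, following 48 hours' compound treatment of HT-1080-NT cells (750 cells/well, RPMI, 5% FBS, 37 degrees C).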
KB-3-1 cytotox = kills parental KB-3-1 adenocarcinoma cells; KB-3-1 viability, CellTiter-Glo ATP luminescence, 72 h; 400,000 tested, 1.4% active; Potency, µM (doses to about 46.1 µM), most hits filed as cytotoxic; AID 1347075; also: % is scaled to controls: 0 for no effect and ±100 for the full control effect; nearly all actives have a fitted effect of over 60% in size
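72 h, 37 °C compound treatment of KB-3-1 parental cells; CellTiter-Glo added, 10 min, luminescence read. Data corrected against DMSO-only plates and normalized before curve fitting.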
MCF10A rereplic = induces DNA re-replication in MCF 10a normal breast cells | MCF 10A DNA re-replication, Hoechst nuclear intensity, 48 h | Potency, µM (series often up to 46.1 µM), inactives show at the highest dose activity, positive = re-replication, usual class: activators | 350,000 tested, 2.9% active | AID 624296; also: % of control where 0% means no effect; nearly all actives have a fitted effect of over 50% in size
SW480 rereplic = induces DNA re-replication in SW480 colon adenocarcinoma cells | 340,000 tested, 1.8% active | SW480 DNA re-replication, Hoechst DNA content imaging, 48 h | Potency, µM (titrated, usually from 46.1 µM), inactives show at the highest dose re-replication activation, usual class: activators; also: % of control where 0% means no effect; nearly all actives have a fitted effect of over 55% in size
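Hoechst fluorescence of nuclei (405 nm excitation, 500-530 nm emission) measured by plate-scanning imager after 48 hr compound exposure at 37 C; re-replication scored as increased number of nuclei with elevated intensity.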
Active calls of the source: *; i = inactive; ? = inconclusive; nt = not tested or not shown; [ ] = remark or other dose. Calls follow the shape of the dose curve; as a rule, active = well fitted curve in the direction sought with a large enough effect; inconclusive = small, poorly fitted or top-dose-only effect, or another doubt; inactive = no such curve, though single readings can be large; an effect the other way counts as inactive or inconclusive. Potency is read from the fitted curve at half-maximal effect.

SMILES	KB-V1 MDR tox	HT1080 IDH1KD tx	HT1080-NT tox	KB-3-1 cytotox	MCF10A rereplic	SW480 rereplic
CCOC(=O)c1c(-c2ccc(C)cc2)csc1NC(=O)/C(C#N)=C/c1ccc(O)c(OC)c1	i	-2%	-1%	i	21µM*	?
CCN1C(=O)N(C(C)=O)C2C1N(C(C)=O)C(=O)N2C(C)=O (stereo not given)	i	8%	9%	i	5%	1%
Cc1cc(C)cc(NC(=O)Cn2c(=O)oc3cc(S(=O)(=O)N4CCC(C)CC4)ccc32)c1	i	?	?	i	16µM*	?
COCCn1c(=S)[nH]c2cc(C(=O)N3CCN(Cc4ccc5c(c4)OCO5)CC3)ccc2c1=O	2.6µM*	-10%	?	4.1µM*	?	?
Fc1cccc(NC(=S)N2CCn3cccc3C2c2cccnc2)c1 (stereo not given)	?	0%	2%	i	2%	15%
CC1CC(C)CN(Cc2nc(N)nc(Nc3ccccc3)n2)C1 (stereo not given)	i	8%	1%	i	?	-2%
CC1=Nn2c(nnc2-c2cc(-c3ccccc3)n[nH]2)SC1	i	0%	-4%	i	-3%	5%
O=C(COC(=O)/C=C/c1cccs1)Nc1nc(-c2ccccc2)cs1	i	-13%	-21%	i	12%	?
O=C(COc1ccc2ccccc2c1)NNC(=O)C(=O)Nc1ccccc1	i	-5%	-3%	i	?	?
O=C(Cn1c(=O)nc(-c2ccccc2)c2cc(Cl)ccc21)Nc1ccc(F)c(Cl)c1	i	nt	nt	i	nt	nt
O=C(C1CCN(S(=O)(=O)c2cccnc2)CC1)N1CCN(c2cccc(Cl)c2)CC1	6.5µM*	-3%	-2%	?	1%	-8%
CC1CCCCC1n1c(=S)[nH]c2ccccc2c1=O (stereo not given)	i	11µM*	13µM*	i	?	?
Cc1ccc(-n2nc(C)c3nc(CCC(=O)Nc4cccc(C)c4C)c(=O)n(C)c32)cc1	i	nt	nt	i	nt	nt
COC(=O)c1cc(CSc2nc3ccccc3[nH]2)oc1C	2.9µM*	-4%	0%	21µM*	-3%	-7%
COc1ccc(NC(=O)CSc2nc(=O)n(CCN3CCOCC3)c3c2CCC3)c(OC)c1	i	1%	5%	i	5%	-4%
Cc1ccc(-c2nnc(N3CCC(C)CC3)c3ccccc23)cc1	?	-20%	-16%	i	?	?
CC1=C(C(=O)N2CCCCCC2)CC(CC(=O)NCc2cccc3ccccc23)C(=O)N1CCC1=CCCCC1 (stereo not given)	18µM*	?	?	?	nt	nt
Cc1c(C)n(Cc2ccccc2)c2ccc(C(=O)N3CCN(c4ccc(F)cc4)CC3)cc12	i	nt	nt	i	nt	nt
COc1ccc(-c2csc3ncnc(Nc4ccccc4)c23)cc1	i	nt	nt	i	nt	nt
COc1ccc(C(=O)Nc2ccc(Cl)c(S(=O)(=O)N3CCOCC3)c2)cc1	7.3µM*	-4%	3.7µM*	?	?	3%
O=c1c2ccccc2cnn1-c1nc2ccccc2[nH]1	?	3.7µM*	3.7µM*	?	-5%	-3%
CS(=O)(=O)N1CCCC(c2nc(-c3ccc(S(=O)(=O)NCc4ccccc4)cc3)no2)C1 (stereo not given)	3.3µM*	?	?	?	?	0%
O=C(NC1CC1)c1cc(-c2ccc(Br)cc2)nc2ccccc12	i	0%	6%	i	25%	1%
CCOc1ccc(OCC)c(NC(=O)CCc2nc3cccnc3n2-c2ccccc2)c1	i	nt	nt	i	nt	nt
COC(=O)/C(=C/c1cccnc1)NC(=O)c1ccccc1	i	3%	-3%	i	-10%	-7%
